Experiment in all cases: DAPPL (digital affinity profiling via proximity ligation, sequencing); 10 mM Tris-HCl pH 7.5, 50 mM NaCl, 1 mM DTT, 4% glycerol, room temperature, 30 min; GST-TFs on glutathione beads, 16-mer random dsDNA library, 0.1% formaldehyde crosslink after washing; high values mean tight binding
One test has as its target T1, FLI1 (Homo sapiens, UniProt Q01543 1-452).
T1 sequence: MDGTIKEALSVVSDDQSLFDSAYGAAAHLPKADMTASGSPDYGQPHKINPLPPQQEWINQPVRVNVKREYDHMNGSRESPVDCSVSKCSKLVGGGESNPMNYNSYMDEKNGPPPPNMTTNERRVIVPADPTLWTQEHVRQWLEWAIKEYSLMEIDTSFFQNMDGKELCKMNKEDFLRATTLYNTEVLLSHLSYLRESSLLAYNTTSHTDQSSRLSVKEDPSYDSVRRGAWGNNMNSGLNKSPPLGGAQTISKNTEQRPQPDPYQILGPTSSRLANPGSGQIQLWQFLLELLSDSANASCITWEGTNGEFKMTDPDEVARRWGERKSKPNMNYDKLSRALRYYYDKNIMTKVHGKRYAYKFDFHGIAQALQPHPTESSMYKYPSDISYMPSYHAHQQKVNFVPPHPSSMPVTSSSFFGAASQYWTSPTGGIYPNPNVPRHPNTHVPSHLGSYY
The note with it: protein: recombinant; tags: N-terminal GST; dsDNA, one strand shown. The gist of the method:
(§1)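 Sequencing on an Illumina NextSeq500 followed washing, crosslinking with 0.1% formaldehyde, proximity ligation (BsaI/T4 ligase, 1 h, 37 °C) and PCR amplification of pools that had been incubated for 30 min at room temperature with 200 nmole of a random double-stranded 16-mer DNA library in Tris/NaCl/DTT/glycerol buffer. Each pool held DNA-barcoded human transcription factors, expressed in yeast as GST fusions and captured on glutathione beads, plus a tag-only sample. Binding signal is a hexamer's read frequency for a factor divided by its frequency in the tag-only sample.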

A further test concerns the target T2, ELK1 (Homo sapiens, UniProt P19419 1-428).
T2 sequence: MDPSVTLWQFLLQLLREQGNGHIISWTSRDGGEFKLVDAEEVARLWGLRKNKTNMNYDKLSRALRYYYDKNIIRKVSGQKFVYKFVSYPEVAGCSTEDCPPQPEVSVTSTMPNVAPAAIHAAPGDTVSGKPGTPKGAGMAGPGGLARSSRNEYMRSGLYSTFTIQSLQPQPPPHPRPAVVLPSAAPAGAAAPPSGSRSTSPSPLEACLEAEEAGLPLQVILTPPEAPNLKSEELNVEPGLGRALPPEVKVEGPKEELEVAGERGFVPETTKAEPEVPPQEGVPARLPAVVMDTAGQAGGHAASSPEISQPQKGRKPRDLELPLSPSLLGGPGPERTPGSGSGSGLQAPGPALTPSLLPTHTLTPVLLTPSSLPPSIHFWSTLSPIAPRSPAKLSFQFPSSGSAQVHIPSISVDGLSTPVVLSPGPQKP
The conditions noted are these: protein: recombinant; tags: N-terminal GST; dsDNA, one strand shown. Put shortly:
as §1

A further test deals with T3, GABPA (Homo sapiens, UniProt Q06546 1-454).
T3 sequence: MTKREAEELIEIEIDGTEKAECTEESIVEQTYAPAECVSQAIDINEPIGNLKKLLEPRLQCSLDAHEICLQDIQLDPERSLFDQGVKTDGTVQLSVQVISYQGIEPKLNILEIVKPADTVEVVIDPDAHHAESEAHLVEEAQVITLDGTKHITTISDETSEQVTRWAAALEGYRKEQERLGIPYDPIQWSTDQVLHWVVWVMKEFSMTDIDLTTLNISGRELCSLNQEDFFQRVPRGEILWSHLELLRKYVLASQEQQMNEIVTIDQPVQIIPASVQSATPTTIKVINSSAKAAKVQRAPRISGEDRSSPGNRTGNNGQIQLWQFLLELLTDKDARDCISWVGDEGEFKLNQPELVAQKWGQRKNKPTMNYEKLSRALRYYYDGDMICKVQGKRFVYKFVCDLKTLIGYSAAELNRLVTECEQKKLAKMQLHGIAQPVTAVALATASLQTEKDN
The note with it: protein: recombinant; tags: N-terminal GST; dsDNA, one strand shown. The gist of the method: as §1

For the next test, the target named is T4, ERG (Homo sapiens, UniProt P11308 1-479).
T4 sequence: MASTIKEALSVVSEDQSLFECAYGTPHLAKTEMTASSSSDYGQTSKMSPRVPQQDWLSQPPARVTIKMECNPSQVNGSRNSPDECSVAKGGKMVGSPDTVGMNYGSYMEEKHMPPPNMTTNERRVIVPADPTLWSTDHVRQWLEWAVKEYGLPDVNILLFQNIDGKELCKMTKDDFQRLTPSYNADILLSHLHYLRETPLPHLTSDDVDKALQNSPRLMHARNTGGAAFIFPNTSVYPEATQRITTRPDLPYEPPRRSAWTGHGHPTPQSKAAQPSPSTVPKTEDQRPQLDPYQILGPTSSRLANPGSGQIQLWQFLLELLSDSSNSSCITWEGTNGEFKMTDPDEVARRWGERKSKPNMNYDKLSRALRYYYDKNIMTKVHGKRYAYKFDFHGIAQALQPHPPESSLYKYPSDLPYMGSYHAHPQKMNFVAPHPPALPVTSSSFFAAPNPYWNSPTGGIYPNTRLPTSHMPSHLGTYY
The conditions noted are these: protein: recombinant; tags: N-terminal GST; dsDNA, one strand shown. Put shortly:
as §1

For another test, the target named is ELF1 (Homo sapiens, UniProt P32519 1-619). The conditions noted are these: protein: recombinant; tags: N-terminal GST; dsDNA, one strand shown. The gist of the method:
as §1

A further test deals with T5, EHF (Homo sapiens, UniProt Q9NZC4 1-300).
T5 sequence: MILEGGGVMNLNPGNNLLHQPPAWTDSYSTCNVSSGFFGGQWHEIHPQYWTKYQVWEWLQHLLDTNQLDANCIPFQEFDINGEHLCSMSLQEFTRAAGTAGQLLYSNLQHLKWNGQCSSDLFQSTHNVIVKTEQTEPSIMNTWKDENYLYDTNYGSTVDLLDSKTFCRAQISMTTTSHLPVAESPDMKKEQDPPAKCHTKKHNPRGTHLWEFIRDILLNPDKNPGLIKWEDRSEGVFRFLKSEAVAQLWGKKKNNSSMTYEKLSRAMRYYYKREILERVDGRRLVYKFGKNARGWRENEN
The note with it: protein: recombinant; tags: N-terminal GST; dsDNA, one strand shown. Put shortly:
as §1

The target in another test is SPI1 (Homo sapiens, UniProt P17947 1-270). The conditions noted are these: protein: recombinant; tags: N-terminal GST; dsDNA, one strand shown. The gist of the method: as §1
The target in another test is SPIB (Homo sapiens, UniProt Q01892 1-262). The conditions noted are these: protein: recombinant; tags: N-terminal GST; dsDNA, one strand shown. Put shortly: as §1
Chain of SPIB (Q01892 whole entry): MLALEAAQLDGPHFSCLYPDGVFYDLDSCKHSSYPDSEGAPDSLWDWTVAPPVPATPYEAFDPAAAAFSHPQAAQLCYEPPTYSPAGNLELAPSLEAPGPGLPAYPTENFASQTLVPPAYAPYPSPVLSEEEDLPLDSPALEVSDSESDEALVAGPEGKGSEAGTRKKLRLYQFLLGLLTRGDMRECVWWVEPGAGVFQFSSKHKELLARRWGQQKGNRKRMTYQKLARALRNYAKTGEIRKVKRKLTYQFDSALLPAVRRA
In the next test the target is T6, ELK3 (Homo sapiens, UniProt P41970 1-407).
T6 sequence: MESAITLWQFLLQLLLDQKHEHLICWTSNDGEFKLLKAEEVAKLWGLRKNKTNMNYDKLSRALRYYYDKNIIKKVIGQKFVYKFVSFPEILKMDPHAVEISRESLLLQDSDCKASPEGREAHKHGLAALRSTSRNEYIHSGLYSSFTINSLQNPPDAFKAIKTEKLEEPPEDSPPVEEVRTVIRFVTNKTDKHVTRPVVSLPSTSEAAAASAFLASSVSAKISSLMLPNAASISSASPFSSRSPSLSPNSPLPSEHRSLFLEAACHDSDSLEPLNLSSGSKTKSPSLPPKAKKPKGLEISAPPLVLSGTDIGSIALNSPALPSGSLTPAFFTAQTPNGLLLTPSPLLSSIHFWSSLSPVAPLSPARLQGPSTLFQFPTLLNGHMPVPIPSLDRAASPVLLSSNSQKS
The conditions noted are these: protein: recombinant; tags: N-terminal GST; dsDNA, one strand shown. The gist of the method:
as §1

The next test concerns the target T7, FEV (Homo sapiens, UniProt Q99581 1-238).
T7 sequence: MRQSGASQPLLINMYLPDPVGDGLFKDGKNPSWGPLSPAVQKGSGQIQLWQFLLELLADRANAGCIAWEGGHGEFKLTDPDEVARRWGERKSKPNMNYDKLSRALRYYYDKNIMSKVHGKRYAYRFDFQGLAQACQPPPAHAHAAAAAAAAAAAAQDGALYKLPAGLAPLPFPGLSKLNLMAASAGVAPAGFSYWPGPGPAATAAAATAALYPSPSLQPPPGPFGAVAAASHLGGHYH
The conditions noted are these: protein: recombinant; tags: N-terminal GST; dsDNA, one strand shown. Put shortly:
as §1

For a further test, the target named is ETV5 (Homo sapiens, UniProt P41161 1-510). The note with it: protein: recombinant; tags: N-terminal GST; dsDNA, one strand shown. Put shortly: as §1
Chain of ETV5 (P41161 whole entry): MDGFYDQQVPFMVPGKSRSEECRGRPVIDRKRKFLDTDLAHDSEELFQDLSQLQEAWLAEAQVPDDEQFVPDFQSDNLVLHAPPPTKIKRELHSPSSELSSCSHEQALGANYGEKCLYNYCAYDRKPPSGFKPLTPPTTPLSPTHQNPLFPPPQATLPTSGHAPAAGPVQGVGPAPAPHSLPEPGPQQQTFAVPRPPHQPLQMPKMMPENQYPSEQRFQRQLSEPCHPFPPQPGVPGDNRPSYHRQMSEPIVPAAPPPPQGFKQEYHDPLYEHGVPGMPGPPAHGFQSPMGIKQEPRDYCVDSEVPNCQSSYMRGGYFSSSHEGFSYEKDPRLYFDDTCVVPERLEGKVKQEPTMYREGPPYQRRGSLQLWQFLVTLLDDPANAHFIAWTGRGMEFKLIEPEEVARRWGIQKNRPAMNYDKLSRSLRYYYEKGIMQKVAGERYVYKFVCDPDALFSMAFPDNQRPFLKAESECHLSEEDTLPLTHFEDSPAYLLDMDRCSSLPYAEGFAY
The next test deals with HSF1 (Homo sapiens, UniProt Q00613 1-529). The note with it: protein: recombinant; tags: N-terminal GST; chain copies: 3; dsDNA, one strand shown. Put shortly: as §1
Chain of HSF1 (Q00613 whole entry): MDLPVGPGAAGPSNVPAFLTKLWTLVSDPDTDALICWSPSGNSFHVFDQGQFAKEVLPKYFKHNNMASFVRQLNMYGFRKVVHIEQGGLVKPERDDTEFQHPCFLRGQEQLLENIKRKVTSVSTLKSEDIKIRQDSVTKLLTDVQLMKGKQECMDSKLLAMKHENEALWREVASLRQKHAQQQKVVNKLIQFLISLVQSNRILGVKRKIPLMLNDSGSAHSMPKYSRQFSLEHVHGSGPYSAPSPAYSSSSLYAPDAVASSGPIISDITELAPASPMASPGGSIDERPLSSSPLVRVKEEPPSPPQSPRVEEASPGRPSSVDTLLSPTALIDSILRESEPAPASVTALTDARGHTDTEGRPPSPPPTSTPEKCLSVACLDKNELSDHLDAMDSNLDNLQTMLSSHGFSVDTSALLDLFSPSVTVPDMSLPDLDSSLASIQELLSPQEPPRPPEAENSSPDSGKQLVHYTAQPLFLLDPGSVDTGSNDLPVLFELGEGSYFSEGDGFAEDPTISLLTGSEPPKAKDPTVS
The target of the next test is T8, SPIC (Homo sapiens, UniProt Q8N5J4 1-248).
T8 sequence: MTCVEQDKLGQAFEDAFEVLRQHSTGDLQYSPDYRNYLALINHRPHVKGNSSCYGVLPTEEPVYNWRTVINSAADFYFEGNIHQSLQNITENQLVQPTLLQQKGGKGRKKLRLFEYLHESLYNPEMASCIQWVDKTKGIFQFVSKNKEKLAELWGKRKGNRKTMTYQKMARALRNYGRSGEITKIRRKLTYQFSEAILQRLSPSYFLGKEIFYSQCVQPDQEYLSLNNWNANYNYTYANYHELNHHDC
The note with it: protein: recombinant; tags: N-terminal GST; dsDNA, one strand shown. The gist of the method: as §1

The target in another test is ELF4 (Homo sapiens, UniProt Q99607 1-663). The note with it: protein: recombinant; tags: N-terminal GST; dsDNA, one strand shown. Put shortly: as §1
Chain of ELF4 (Q99607 whole entry): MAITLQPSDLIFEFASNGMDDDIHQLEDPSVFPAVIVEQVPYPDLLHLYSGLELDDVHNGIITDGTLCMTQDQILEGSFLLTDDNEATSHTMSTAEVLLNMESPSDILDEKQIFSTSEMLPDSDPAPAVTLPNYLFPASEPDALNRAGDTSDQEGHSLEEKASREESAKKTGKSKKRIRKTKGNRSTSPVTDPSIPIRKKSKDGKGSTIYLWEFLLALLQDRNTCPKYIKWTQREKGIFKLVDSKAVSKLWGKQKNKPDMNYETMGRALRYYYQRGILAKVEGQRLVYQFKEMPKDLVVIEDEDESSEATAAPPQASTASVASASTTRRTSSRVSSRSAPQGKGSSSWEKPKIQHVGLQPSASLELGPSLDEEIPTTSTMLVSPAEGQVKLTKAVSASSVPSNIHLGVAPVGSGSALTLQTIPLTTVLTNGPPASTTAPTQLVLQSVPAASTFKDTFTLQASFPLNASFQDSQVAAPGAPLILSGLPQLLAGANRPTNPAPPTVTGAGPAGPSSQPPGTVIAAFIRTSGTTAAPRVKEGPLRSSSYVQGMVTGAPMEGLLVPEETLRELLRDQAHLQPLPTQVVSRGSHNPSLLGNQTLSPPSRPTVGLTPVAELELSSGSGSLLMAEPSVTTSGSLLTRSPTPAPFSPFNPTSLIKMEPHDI
A further test concerns the target T9, ELK4 (Homo sapiens, UniProt P28324-2 1-405).
T9 sequence: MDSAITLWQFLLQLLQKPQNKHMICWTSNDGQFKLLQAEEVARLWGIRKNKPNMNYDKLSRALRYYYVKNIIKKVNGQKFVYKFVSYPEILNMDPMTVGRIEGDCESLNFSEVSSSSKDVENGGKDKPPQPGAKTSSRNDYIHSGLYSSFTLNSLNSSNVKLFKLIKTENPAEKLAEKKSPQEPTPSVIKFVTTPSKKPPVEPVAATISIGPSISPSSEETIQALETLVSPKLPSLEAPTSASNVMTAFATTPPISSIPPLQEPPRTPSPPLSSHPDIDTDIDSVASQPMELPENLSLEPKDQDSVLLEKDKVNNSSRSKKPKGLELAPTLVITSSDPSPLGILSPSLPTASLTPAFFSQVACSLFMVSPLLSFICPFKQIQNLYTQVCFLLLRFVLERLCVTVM
The conditions noted are these: protein: recombinant; tags: N-terminal GST; dsDNA, one strand shown. Put shortly:
as §1

The target in a further test is T10, ETV2 (Homo sapiens, UniProt O00321 1-342).
T10 sequence: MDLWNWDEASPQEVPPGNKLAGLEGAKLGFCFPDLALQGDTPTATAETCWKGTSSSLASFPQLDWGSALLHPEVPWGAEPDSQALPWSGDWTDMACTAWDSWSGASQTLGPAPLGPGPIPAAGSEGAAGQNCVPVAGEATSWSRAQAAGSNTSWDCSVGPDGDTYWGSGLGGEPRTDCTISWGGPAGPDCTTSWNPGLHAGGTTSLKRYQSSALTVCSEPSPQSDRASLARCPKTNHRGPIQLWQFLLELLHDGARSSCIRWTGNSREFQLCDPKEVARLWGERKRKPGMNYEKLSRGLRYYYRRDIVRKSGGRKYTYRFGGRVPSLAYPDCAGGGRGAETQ
The note with it: protein: recombinant; tags: N-terminal GST; dsDNA, one strand shown. Put shortly:
as §1

The next test deals with T11, ELF3 (Homo sapiens, UniProt P78545 1-371).
T11 sequence: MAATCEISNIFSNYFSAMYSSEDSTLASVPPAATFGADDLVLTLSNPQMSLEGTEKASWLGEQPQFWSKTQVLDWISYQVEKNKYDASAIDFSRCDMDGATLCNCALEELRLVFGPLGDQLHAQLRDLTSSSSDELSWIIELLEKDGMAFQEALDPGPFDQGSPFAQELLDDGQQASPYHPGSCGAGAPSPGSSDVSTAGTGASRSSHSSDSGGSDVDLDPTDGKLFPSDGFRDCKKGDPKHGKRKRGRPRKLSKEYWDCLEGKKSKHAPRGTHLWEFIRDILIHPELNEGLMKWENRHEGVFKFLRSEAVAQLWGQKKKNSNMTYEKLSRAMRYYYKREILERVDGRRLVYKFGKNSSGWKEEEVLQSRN
The note with it: protein: recombinant; tags: N-terminal GST; dsDNA, one strand shown. The gist of the method: as §1

The target in another test is ETV1 (Homo sapiens, UniProt P50549 1-477). The note with it: protein: recombinant; tags: N-terminal GST; dsDNA, one strand shown. The gist of the method: as §1
Chain of ETV1 (P50549 whole entry): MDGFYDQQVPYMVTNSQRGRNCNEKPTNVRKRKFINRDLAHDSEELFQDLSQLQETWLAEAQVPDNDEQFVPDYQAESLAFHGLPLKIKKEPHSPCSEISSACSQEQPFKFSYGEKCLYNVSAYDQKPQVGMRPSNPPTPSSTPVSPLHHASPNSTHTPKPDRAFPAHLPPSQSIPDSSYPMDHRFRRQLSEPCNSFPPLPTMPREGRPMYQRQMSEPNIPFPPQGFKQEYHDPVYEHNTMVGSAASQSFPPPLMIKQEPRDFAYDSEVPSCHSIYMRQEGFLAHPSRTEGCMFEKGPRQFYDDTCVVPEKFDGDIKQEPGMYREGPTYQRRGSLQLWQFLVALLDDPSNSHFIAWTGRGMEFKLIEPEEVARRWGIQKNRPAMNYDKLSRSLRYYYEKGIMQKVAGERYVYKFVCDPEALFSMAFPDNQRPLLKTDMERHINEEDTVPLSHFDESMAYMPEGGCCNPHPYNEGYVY

Chain of ELF1 (P32519 whole entry): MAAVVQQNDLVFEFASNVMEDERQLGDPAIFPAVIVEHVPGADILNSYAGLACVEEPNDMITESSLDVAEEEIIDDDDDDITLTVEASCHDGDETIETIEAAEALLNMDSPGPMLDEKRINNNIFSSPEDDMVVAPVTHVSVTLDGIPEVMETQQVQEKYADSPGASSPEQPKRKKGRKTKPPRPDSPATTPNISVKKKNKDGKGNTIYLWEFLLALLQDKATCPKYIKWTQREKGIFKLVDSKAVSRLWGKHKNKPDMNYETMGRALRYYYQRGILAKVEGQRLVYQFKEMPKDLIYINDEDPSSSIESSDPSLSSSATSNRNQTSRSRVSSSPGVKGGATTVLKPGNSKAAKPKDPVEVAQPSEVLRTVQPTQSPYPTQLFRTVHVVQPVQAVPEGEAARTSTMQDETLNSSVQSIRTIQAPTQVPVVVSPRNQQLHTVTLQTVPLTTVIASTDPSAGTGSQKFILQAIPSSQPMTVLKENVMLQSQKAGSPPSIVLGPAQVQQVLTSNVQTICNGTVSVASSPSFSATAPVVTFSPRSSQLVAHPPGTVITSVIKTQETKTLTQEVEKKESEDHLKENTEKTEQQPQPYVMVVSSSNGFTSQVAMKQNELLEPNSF

Take CGCCGA: the binding signal is 1.19 fold enrichment (6-mer frequency, TF over GST control) in the test with FLI1; 1.2 fold enrichment (6-mer frequency, TF over GST control) in the test with ELK1; 1.26 fold enrichment (6-mer frequency, TF over GST control) with GABPA; 1.1 fold enrichment (6-mer frequency, TF over GST control) in the test with ERG; 1.19 fold enrichment (6-mer frequency, TF over GST control) in the test with ELF1; 1.22 fold enrichment (6-mer frequency, TF over GST control) with EHF. Further, the binding signal in the test with SPI1 is 1.16 fold enrichment (6-mer frequency, TF over GST control); with SPIB it was 1.18 fold enrichment (6-mer frequency, TF over GST control); with ELK3, 1.22 fold enrichment (6-mer frequency, TF over GST control); with FEV, 1.21 fold enrichment (6-mer frequency, TF over GST control); with ETV5, 1.13 fold enrichment (6-mer frequency, TF over GST control); with HSF1 it was 1.2 fold enrichment (6-mer frequency, TF over GST control). Moreover, the binding signal was 1.18 fold enrichment (6-mer frequency, TF over GST control) with SPIC; 1.26 fold enrichment (6-mer frequency, TF over GST control) in the test with ELF4; 1.28 fold enrichment (6-mer frequency, TF over GST control) in the test with ELK4; 1.16 fold enrichment (6-mer frequency, TF over GST control) with ETV2; 1.03 fold enrichment (6-mer frequency, TF over GST control) with ELF3; 1.15 fold enrichment (6-mer frequency, TF over GST control) in the test with ETV1.

(Values after PMC7862700, “An all-to-all approach to the identification of sequence-specific readers for epigenetic DNA modifications on cytosine”.)
